Legend:
Assay in all cases: DAPPL (digital affinity profiling via proximity ligation, sequencing); 10 mM Tris-HCl pH 7.5, 50 mM NaCl, 1 mM DTT, 4% glycerol, room temperature, 30 min; GST-TFs on glutathione beads, 16-mer random dsDNA library, 0.1% formaldehyde crosslink after washing; high values mean tight binding
Details in all cases: protein: recombinant; tags: N-terminal GST; dsDNA, one strand shown
ERG = molecular target: T1, ERG (Homo sapiens, UniProt P11308 1-479)
T1 sequence: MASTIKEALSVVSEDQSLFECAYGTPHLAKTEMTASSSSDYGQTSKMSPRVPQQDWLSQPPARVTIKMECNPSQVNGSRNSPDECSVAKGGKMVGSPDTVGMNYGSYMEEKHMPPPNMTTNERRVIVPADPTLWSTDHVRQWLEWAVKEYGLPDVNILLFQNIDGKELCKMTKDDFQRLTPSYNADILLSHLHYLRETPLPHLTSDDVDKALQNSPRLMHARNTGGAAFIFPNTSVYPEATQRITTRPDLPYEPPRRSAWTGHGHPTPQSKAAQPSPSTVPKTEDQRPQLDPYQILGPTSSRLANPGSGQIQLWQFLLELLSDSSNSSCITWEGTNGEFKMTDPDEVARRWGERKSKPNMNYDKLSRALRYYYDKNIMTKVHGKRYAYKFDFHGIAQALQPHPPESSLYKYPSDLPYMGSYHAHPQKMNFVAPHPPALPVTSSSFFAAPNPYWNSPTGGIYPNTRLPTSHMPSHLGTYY
Procedure, shortened: (§1)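 A tag-only sample was pooled with DNA-barcoded human transcription factors that had been expressed in yeast as GST fusions and captured on glutathione beads. The pools were incubated for 30 min at room temperature with 200 nmole of a random double-stranded 16-mer DNA library in Tris/NaCl/DTT/glycerol buffer, then washed, crosslinked with 0.1% formaldehyde, proximity-ligated (BsaI/T4 ligase, 1 h, 37 °C), PCR-amplified and sequenced on an Illumina NextSeq500. Binding signal is each hexamer's read frequency for a factor divided by its frequency for the tag-only sample.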

ELF1 = ELF1 (Homo sapiens, UniProt P32519 1-619)
Procedure, shortened: as §1

EHF = molecular target: T2, EHF (Homo sapiens, UniProt Q9NZC4 1-300)
T2 sequence: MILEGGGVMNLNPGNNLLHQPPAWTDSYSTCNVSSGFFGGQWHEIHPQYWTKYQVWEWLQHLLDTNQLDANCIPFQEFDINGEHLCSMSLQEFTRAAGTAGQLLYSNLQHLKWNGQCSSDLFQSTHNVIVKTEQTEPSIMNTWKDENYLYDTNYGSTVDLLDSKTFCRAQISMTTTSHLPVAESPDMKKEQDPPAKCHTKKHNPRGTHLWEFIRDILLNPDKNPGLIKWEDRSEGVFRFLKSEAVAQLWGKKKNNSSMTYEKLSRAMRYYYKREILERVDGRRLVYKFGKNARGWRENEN
Procedure, shortened: as §1

ETV5 = ETV5 (Homo sapiens, UniProt P41161 1-510)
Procedure, shortened: as §1

ELK4 = molecular target: T3, ELK4 (Homo sapiens, UniProt P28324-2 1-405)
T3 sequence: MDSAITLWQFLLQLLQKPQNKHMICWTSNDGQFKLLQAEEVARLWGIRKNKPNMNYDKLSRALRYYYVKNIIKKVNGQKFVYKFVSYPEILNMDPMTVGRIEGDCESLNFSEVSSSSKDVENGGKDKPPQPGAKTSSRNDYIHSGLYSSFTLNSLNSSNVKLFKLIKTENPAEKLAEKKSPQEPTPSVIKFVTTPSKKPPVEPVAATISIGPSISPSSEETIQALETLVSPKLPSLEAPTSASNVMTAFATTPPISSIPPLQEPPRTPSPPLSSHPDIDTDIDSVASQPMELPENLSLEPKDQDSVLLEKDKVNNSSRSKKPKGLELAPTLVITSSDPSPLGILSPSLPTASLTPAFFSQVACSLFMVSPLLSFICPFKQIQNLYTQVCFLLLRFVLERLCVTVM
Procedure, shortened: as §1

ETV2 = molecular target: T4, ETV2 (Homo sapiens, UniProt O00321 1-342)
T4 sequence: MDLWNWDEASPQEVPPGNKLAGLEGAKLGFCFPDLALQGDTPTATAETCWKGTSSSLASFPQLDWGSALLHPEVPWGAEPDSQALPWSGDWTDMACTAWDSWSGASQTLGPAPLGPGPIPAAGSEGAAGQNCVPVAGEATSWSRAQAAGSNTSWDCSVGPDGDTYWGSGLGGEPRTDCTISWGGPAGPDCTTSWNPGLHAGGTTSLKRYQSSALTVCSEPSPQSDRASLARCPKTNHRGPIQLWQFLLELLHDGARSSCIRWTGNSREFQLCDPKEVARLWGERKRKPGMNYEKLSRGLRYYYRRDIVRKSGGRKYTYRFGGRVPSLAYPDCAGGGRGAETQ
Procedure, shortened: as §1

ELF3 = molecular target: T5, ELF3 (Homo sapiens, UniProt P78545 1-371)
T5 sequence: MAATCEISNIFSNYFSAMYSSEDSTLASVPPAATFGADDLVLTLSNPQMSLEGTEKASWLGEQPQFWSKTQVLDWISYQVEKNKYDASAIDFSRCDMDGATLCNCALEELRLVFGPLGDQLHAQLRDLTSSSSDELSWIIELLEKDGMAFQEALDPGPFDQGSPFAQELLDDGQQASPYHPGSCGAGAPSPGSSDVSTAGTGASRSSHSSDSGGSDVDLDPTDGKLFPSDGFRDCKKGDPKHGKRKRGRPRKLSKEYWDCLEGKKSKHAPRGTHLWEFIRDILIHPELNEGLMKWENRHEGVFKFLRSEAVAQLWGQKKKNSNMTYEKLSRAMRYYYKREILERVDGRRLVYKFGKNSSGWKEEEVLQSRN
Procedure, shortened: as §1

ERF = molecular target: T6, ERF (Homo sapiens, UniProt P50548 1-548)
T6 sequence: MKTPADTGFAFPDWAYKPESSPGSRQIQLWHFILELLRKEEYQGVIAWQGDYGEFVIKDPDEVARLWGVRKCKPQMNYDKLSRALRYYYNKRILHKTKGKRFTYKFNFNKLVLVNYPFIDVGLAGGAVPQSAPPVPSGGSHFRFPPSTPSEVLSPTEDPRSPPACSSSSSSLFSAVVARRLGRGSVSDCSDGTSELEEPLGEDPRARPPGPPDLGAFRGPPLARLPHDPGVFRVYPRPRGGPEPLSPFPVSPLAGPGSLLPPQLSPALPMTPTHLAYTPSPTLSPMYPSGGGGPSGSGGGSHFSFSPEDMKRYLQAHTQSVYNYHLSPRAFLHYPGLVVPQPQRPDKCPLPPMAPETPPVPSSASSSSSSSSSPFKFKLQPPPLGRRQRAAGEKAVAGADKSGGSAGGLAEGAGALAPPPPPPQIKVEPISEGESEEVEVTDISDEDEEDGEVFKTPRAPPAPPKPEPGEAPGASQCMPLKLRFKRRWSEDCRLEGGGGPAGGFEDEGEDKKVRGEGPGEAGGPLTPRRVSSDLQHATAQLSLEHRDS
Procedure, shortened: as §1

ETV3L = molecular target: T7, ETV3L (Homo sapiens, UniProt Q6ZN32 1-361)
T7 sequence: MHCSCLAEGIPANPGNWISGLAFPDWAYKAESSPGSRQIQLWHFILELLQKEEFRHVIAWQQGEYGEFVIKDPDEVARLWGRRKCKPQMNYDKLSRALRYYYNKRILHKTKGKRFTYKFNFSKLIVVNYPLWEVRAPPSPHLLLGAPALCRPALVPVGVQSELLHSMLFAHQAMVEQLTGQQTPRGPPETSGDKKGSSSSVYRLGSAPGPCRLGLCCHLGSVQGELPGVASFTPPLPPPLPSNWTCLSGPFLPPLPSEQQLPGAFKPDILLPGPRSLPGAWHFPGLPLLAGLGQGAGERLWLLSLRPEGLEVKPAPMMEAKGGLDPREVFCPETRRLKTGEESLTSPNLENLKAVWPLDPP
Procedure, shortened: as §1

ETS2 = molecular target: T8, ETS2 (Homo sapiens, UniProt P15036 1-469)
T8 sequence: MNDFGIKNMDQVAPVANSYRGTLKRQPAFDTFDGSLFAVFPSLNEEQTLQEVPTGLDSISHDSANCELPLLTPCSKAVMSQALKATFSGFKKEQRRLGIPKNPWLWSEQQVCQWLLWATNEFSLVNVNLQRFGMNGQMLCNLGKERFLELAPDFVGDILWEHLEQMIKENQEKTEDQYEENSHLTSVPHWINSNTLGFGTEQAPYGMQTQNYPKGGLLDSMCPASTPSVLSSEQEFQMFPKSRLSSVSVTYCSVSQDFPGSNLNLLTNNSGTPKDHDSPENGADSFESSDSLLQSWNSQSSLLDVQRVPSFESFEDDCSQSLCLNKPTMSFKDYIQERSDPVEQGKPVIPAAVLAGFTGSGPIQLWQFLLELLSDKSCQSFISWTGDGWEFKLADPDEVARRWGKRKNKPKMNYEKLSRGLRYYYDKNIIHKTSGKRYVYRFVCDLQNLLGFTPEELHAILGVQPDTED
Procedure, shortened: as §1

ETV7 = molecular target: T9, ETV7 (Homo sapiens, UniProt Q9Y603 1-341)
T9 sequence: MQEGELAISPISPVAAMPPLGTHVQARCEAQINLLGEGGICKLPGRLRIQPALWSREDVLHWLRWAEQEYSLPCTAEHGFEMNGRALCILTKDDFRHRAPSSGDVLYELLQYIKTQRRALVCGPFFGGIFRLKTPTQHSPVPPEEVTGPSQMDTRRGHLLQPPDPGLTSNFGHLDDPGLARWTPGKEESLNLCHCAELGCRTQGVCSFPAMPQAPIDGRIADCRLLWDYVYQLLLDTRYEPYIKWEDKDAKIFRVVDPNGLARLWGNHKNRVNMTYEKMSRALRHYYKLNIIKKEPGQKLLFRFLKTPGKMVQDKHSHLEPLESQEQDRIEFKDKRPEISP
Procedure, shortened: as §1

ETV3 = molecular target: T10, ETV3 (Homo sapiens, UniProt P41162-2 1-143)
T10 sequence: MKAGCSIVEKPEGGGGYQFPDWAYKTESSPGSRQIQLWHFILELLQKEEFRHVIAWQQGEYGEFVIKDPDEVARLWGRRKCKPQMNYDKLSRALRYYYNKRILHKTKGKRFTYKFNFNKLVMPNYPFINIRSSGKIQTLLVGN
Procedure, shortened: as §1

ETV6 = ETV6 (Homo sapiens, UniProt P41212 1-452)
Procedure, shortened: as §1

ETV5, sequence (P41161 whole entry): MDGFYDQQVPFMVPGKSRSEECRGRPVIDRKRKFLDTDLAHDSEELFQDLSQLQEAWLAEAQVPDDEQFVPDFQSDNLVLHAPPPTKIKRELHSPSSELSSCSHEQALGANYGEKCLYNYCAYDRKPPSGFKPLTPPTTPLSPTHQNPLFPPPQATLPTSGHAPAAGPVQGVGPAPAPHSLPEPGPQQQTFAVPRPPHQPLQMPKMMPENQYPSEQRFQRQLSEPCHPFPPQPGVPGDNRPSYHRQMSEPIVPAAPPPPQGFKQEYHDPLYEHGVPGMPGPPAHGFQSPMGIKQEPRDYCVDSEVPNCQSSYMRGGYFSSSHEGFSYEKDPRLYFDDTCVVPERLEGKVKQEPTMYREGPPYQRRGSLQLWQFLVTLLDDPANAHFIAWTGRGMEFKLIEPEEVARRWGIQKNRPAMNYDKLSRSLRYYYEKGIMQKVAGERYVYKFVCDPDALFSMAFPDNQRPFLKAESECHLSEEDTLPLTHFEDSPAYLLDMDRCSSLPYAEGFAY
ETV6, sequence (P41212 whole entry): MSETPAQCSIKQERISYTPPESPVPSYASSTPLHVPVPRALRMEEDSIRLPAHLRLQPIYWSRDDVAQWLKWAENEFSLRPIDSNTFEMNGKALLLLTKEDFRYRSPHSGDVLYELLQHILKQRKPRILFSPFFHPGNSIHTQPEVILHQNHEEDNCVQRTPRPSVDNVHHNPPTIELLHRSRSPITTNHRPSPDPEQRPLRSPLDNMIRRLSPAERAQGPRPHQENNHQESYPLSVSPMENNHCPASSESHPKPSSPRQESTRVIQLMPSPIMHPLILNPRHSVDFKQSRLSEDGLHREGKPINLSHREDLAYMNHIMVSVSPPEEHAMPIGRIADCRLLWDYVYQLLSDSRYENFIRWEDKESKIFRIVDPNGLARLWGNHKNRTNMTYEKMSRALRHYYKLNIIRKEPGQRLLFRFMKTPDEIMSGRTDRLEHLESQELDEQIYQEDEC
ELF1, sequence (P32519 whole entry): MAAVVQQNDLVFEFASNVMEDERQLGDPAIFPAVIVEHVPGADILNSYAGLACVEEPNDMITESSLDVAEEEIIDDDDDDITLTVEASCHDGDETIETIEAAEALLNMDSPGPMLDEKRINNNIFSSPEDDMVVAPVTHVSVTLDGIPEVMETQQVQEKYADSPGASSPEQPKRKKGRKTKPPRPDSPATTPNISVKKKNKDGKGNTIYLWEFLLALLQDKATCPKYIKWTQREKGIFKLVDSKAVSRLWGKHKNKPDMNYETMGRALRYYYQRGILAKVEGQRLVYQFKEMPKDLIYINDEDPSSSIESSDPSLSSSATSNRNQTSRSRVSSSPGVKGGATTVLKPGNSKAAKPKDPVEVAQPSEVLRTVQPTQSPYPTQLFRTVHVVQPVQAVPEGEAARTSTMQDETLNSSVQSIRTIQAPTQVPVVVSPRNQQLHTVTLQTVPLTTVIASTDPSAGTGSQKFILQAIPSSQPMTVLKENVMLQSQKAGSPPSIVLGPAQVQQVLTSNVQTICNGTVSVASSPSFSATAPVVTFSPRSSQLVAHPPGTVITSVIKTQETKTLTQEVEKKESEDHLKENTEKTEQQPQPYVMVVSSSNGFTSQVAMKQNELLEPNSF

Sequence: TCAAGC
- binding signal (ERG): 1.01 fold enrichment (6-mer frequency, TF over GST control)
- binding signal (ELF1): 1 fold enrichment (6-mer frequency, TF over GST control)
- binding signal (EHF): 1.01 fold enrichment (6-mer frequency, TF over GST control)
- binding signal (ETV5): 1.02 fold enrichment (6-mer frequency, TF over GST control)
- binding signal (ELK4): 1.01 fold enrichment (6-mer frequency, TF over GST control)
- binding signal (ETV2): 1.09 fold enrichment (6-mer frequency, TF over GST control)
- binding signal (ELF3): 1.04 fold enrichment (6-mer frequency, TF over GST control)
- binding signal (ERF): 1.06 fold enrichment (6-mer frequency, TF over GST control)
- binding signal (ETV3L): 1.08 fold enrichment (6-mer frequency, TF over GST control)
- binding signal (ETS2): 1 fold enrichment (6-mer frequency, TF over GST control)
- binding signal (ETV7): 1.04 fold enrichment (6-mer frequency, TF over GST control)
- binding signal (ETV3): 1.08 fold enrichment (6-mer frequency, TF over GST control)
- binding signal (ETV6): 1.03 fold enrichment (6-mer frequency, TF over GST control)

— paper PMC7862700, “An all-to-all approach to the identification of sequence-specific readers for epigenetic DNA modifications on cytosine”
